In all, about 33,000 sequences were measured (“E-score (-0.5 to 0.5)”: median about -0.056, highest 2% from about 0.38 on). The sample as a whole holds a higher share of the highest values than the screen did.
The sequences below were run against Stb4 (UniProt P50104) (assay: PBM E-score (8-mer binding enrichment) (E-score (-0.5 to 0.5)); higher = stronger / more preferred TF binding). Settings: protein concentration: 200 nM; construct: GST-DNA-binding domain.
Experimental: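 Universal 'all 10-mer' protein binding microarrays (Agilent AMADID 015681) probed with GST-tagged S. cerevisiae TFs (full-length or DBD) made by in vitro transcription/translation (PURExpress), about 100-200 nM. Bound TF was detected with fluorescent anti-GST. Each ungapped 8-mer (which stands for itself and its reverse complement) is scored by the PBM enrichment score (E-score), a modified Wilcoxon-Mann-Whitney statistic from -0.5 to +0.5, computed with the Universal PBM Analysis Suite. Scale: above 0.35 generally sequence-specific binding.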

UniProt P50104, sequence (P50104 whole entry, the tested form may be a part): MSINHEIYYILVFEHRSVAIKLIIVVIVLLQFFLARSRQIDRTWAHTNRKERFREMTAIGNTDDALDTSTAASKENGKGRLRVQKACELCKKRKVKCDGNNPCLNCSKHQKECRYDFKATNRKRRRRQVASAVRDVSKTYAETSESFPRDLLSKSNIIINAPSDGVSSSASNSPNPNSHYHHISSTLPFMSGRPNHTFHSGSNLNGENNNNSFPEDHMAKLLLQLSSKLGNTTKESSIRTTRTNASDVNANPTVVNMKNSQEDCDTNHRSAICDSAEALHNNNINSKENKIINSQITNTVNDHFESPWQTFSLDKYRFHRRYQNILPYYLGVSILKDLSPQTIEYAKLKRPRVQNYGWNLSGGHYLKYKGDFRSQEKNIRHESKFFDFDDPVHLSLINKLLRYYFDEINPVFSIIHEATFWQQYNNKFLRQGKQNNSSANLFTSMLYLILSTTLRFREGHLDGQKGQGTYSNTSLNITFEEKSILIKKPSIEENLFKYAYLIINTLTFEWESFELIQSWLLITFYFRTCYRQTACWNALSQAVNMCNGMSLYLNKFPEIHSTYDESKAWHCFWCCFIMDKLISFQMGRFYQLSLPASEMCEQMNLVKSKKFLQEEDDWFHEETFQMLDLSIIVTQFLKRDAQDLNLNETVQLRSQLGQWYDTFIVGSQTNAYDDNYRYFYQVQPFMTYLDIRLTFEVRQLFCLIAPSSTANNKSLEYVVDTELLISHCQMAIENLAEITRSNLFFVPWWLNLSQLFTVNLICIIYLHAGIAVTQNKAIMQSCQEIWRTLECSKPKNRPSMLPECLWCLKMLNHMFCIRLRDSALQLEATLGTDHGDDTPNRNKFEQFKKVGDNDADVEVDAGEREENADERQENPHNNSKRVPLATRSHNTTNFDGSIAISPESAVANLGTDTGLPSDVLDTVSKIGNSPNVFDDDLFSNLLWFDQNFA

Row | Sequence | PBM E-score
1 | ATCCGGAG | 0.385
2 | ACTTGACA | -0.05
3 | CATCCGTA | 0.329
4 | AGTTTCCG | 0.437
5 | TGGAACCA | 0.0635
6 | GATCGTAA | -0.0241
7 | ACGGAAAC | 0.375
8 | ACGGGGGG | -0.228
9 | ACGAACTA | -0.194
10 | CTCGCGAG | -0.0385
11 | AGTTCCTA | 0.00074
12 | ACAACCTC | -0.114
13 | ACGTTCCT | -0.168
14 | CCTCCGAA | 0.352
15 | ATGGATAA | 0.024
16 | CGGATGAG | 0.369
17 | ACCAGGCG | -0.159
18 | AAATGCGT | -0.129
19 | CCGAAGTC | 0.417
20 | AAAAATCG | 0.0452
21 | CGCTTCCG | 0.402
22 | TCCGCCGA | 0.403
23 | AAGTTCCT | -0.00611
24 | CGGGCCCG | 0.419
25 | CCCGGGAA | 0.355

Row | Sequence | PBM E-score
26 | CTAGCCGC | 0.21
27 | TCTCCGAA | 0.384
28 | CCGGATGA | 0.366
29 | ACCCGATC | 0.333
30 | GTATCCTA | -0.107
31 | CTACCCGC | 0.273
32 | GGGAAGGA | 0.0823
33 | ATTTTCCA | -0.0573
34 | GCCTCGCC | 0.0101
35 | CTCGGTTA | 0.44
36 | CTCAAACC | -0.0373
37 | CCCCCGAG | 0.352
38 | TATGACGA | -0.111
39 | TCGGGAGA | 0.391
40 | GACCTGCC | 0.0159
41 | GCCGGACC | 0.196
42 | GTACTGAC | -0.0527
43 | CGGAGACG | 0.235
44 | AGCCGACT | 0.261
45 | ATCGGCAG | 0.321
46 | GGCAGGCA | 0.0342
47 | GGACCCTA | -0.144
48 | TGCTAAAA | -0.205
49 | GGCTCGGA | 0.466
50 | CCCCCGAA | 0.297

Row | Sequence | PBM E-score
51 | CAAGTTTA | -0.136
52 | CTGCTAAC | -0.0715
53 | TTCAGAAA | -0.23
54 | CGGCCTGA | 0.0862
55 | AAGGTACG | -0.0106
56 | CGGAGGAG | 0.209
57 | TGCACTAA | -0.112
58 | AGTTTCGC | 0.0157
59 | ACGAGACC | -0.0429
60 | AGGATCCT | -0.218
61 | ACAGGCAT | -0.242
62 | CGGATCTC | 0.3
63 | AAATCCGA | 0.396
64 | ACACCGTG | 0.106
65 | GTCACCAC | -0.103
66 | AGATACTG | -0.169
67 | GCCAAAGC | -0.121
68 | ATGAAAAT | 0.0835
69 | CGGAACCC | 0.359
70 | AACAGTAG | -0.0759
71 | AGGTTGGC | -0.205
72 | TATCGGGA | 0.361
73 | CCCCGAGA | 0.326
74 | CCGAATAA | 0.381
75 | AACATTCA | -0.00804

Row | Sequence | PBM E-score
76 | ATCGGACC | 0.308
77 | ATGGTTTA | 0.193
78 | TACCGGAA | 0.394
79 | TCCGAAGA | 0.458
80 | AGTCCGGC | 0.0945
81 | GGGTTTAA | 0.0372
82 | GCAAGTAA | -0.0627
83 | AGGATACA | -0.261
84 | ATCTTCCA | -0.137
85 | TCATCGGA | 0.403
86 | AGCCGGCA | 0.316
87 | ATGTAGCC | 0.136
88 | CCGAGGGC | 0.431
89 | CCCGGGAC | 0.387
90 | AGGATGAA | -0.0759
91 | CCGGGATA | 0.292
92 | CCGAGCCA | 0.407
93 | AGTGTGAT | -0.0318
94 | GCTGGCAC | -0.224
95 | AACTAACT | 0.0909
96 | CATCCGGG | 0.397
97 | CGGAAACA | 0.427
98 | ATTCGCAG | -0.152
99 | CTCCCAAG | -0.114
100 | AAGGCTAC | -0.0344

Row | Sequence | PBM E-score
101 | ACCGAGGG | 0.27
102 | ACTCCCGG | 0.372
103 | ACCGAAAA | 0.337
104 | ACCGGATA | 0.388
105 | TCTTGCAA | 0.0931
106 | GGTCCGGA | 0.34
107 | GAGTACTC | -0.00922
108 | GTCTATTA | -0.00563
109 | CGATCCGA | 0.475
110 | ACGAGCCG | 0.292
111 | CCGAAAGC | 0.377
112 | CCCGAGGA | 0.388
113 | ATGCCGTG | 0.00847
114 | ATAGCAAT | -0.185
115 | CAACCCGA | 0.33
116 | CACTCTAA | -0.151
117 | CCAGTCCG | 0.17
118 | TACCGAAA | 0.385
119 | ATTTCGCG | 0.0954
120 | CGCCGAGA | 0.361
121 | CGGAATAA | 0.384
122 | CCCGCAGG | 0.115
123 | CTCTCAGC | -0.362
124 | ATGCCGCA | 0.0956
125 | CAGGAGCA | -0.163

Row | Sequence | PBM E-score
126 | ATGTGAGA | -0.03
127 | ATTCCGTA | 0.265
128 | AACGAGCT | -0.256
129 | ACCATCCT | -0.249
130 | AATGTCTG | 0.0612
131 | ATGCTCGG | 0.404
132 | CACTTCCC | 0.0457
133 | CAGGAGTC | -0.0625
134 | CCCTGACC | 0.0155
135 | GAGAAATA | 0.0451
136 | AATCGGCC | 0.191
137 | AGGGCTCA | -0.326
138 | CATCCGAA | 0.476
139 | ACTCGGAC | 0.327
140 | GAAGCCGC | 0.193
141 | TATCCCAA | 0.0571
142 | AGTAAAAC | -0.181
143 | ACTCCAAC | -0.11
144 | CTTCGGAC | 0.386
145 | ACTGCCGA | 0.407
146 | AGGAACAG | -0.243
147 | CCATCACA | -0.197
148 | CCCGGACG | 0.163
149 | ACGAAAAC | 0.154
150 | ACCGAGCT | 0.365

Row | Sequence | PBM E-score
151 | GGGAATCA | 0.0543
152 | ACTTTGGC | 0.123
153 | CTCGGGAA | 0.462
154 | CTGTGGGA | -0.145
155 | CCGGTTAA | 0.334
156 | CGGTCGGA | 0.388
157 | AGCAGCTG | -0.307
158 | CTGCCGCA | 0.0287
159 | ACTCATCT | -0.224
160 | CGGATACC | 0.41
161 | GTCGGGAA | 0.377
162 | CGGATAAG | 0.41
163 | CCGAGGCA | 0.396
164 | ACCCGGAT | 0.374
165 | GGCGAGAC | -0.245
166 | ACATCGAC | -0.0835
167 | GAGCCCAA | -0.16
168 | TCACCCAA | -0.112
169 | AAGCAAAC | -0.0582
170 | AGCCGGCT | 0.238
171 | GAAGTGTA | -0.107
172 | CGGGTTTA | 0.389
